Screens deposited in PubChem by National Center for Advancing Translational Sciences (NCATS).
TDP1 cell CPT: growth inhibition of DT40 Tdp1-/-;hTDP1 cells with camptothecin (screen for TDP1 inhibitors) | actives 12% (n = 420,000) | chicken DT40 Tdp1-/-;hTDP1 cells + 20 nM CPT, ATP luminescence, 48 h | AID 686979 | Potency, µM (doses to about 46.2 µM), for the others: top-dose activity change, negative = growth inhibition, usual class: inhibitors; further: potency means the concentration at half of the fitted maximal effect; nearly all actives have a fitted effect of over 55% in size
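Chicken DT40 Tdp1-/- cells complemented with human TDP1, 400 cells/well, exposed to compounds plus 20 nM camptothecin for at least 48 h at 37 C; viability read as ATP content by CellTiter-Glo luminescence.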
ALOX12 inh: inhibitors of human 12S-lipoxygenase ALOX12; purified 12hLO, xylenol orange hydroperoxide absorbance; actives 1.1% (n = 580,000); P18054; AID 1671190; Potency, µM (highest dose often 108 µM), for inactives: at the top dose activity change, negative = inhibition, hits mostly inhibitors; further: potency means the concentration at half of the fitted maximal effect
Target sequence (P18054 whole entry, looked up): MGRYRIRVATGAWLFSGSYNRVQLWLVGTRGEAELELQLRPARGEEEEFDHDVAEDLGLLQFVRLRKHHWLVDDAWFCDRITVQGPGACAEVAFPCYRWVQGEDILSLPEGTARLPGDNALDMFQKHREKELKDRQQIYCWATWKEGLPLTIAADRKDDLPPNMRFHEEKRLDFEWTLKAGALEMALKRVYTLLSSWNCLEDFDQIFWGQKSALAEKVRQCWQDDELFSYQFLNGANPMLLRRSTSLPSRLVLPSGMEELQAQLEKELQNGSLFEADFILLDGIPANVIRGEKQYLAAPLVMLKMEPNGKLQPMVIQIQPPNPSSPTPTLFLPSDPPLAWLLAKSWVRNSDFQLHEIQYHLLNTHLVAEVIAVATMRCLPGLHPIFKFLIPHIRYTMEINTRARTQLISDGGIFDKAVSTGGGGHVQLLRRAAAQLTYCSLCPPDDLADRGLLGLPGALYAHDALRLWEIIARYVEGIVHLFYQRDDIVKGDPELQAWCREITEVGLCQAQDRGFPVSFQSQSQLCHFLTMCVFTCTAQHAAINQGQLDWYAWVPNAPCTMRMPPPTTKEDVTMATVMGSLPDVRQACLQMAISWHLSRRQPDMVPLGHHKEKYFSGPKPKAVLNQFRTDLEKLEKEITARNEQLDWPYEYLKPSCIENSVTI
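Purified human 12hLO (150 nM final) in 25 mM Hepes, 0.01% Triton X-100, pH 7.0 was preincubated 15 min at room temperature with compound. Then 40 uM arachidonic acid was added, 30 min. Hydroperoxide was read by Fe-XO absorbance ratio 573/405 nm.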
DT40 TDP1 no CPT: qHTS for Inhibitors of human tyrosyl-DNA phosphodiesterase 1 (TDP1): qHTS in cells in absence of CPT; Potency, µM (doses to about 46.2 µM), for the others: at the top dose activity change, negative = growth inhibition, usual class: inhibitors; DT40 Tdp1-/- hTDP1 cells, no CPT, ATP luminescence, 48 h; AID 686978, 2013; actives 15% (n = 420,000); further: potency means the concentration at half of the fitted maximal effect; nearly all actives have a fitted effect of over 55% in size
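Cells were dispensed at 400 per well, compounds added by pin tool, plates incubated ≥48 hr at 37 °C, then CellTiter-Glo added for 30 min at room temperature before luminescence reading. Line: DT40 Tdp1-/- complemented with hTDP1; camptothecin omitted.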
HT1080 IDH1KD tx: HT-1080 IDH1 knockdown cell toxicity (counter line) | HT-1080 IDH1 knockdown viability, ATP luminescence, 48 h | Potency, µM (highest dose often 46.1 µM), for the others: top-dose activity, negative = toxicity, most hits filed as cytotoxic | actives 2% (n = 360,000);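 further: potency means the concentration at half of the fitted maximal effect; 0% = DMSO wells and -100% = cell-free medium wells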
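Cytotoxicity counter-line: IDH1KD HT-1080, 48 h, CellTiter-Glo. Curves classed by r2, magnitude and activity.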
HT1080NT lethal: kills 2HG-producing HT-1080-NT fibrosarcoma cells. Potency, µM (series often up to 46.1 µM), without a hit: top-dose activity, negative = less viability, most hits filed as cytotoxic. HT-1080-NT fibrosarcoma viability, CellTiter-Glo ATP luminescence, 48 h. actives 1.6% (n = 360,000). AID 686970;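 further: NT is the 2HG producing partner of a matched IDH1 knockdown line; potency means the concentration at half of the fitted maximal effect; 0% = DMSO-treated cells and -100% = media-only wells without cells; nearly all actives have a fitted effect of over 55% in size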
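HT-1080-NT; 750 cells/well; 5% FBS RPMI; 48 h compound, 37 degrees C; CellTiter-Glo luminescence; curve fitting and curve-class assignment.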
IL1B secr inh: inhibitors of inflammasome signaling (IL-1 beta secretion) | THP-1 LPS/ATP IL-1B secretion, AlphaLISA, 16 h; stronger effect = lower value | activity change, % at 57.5 µM | actives 4.7% (n = 360,000) | AID 743279; in the data active means activity change below about -50%; inconclusive means mostly about -30% to -49%
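THP-1 cells pretreated 1 hr with compounds (up to 57.5 uM final), then stimulated with LPS (250 ng/mL final) plus ATP (1.25 mM final); secreted IL-1B measured by AlphaLISA after 16 hr, decreased signal indicating inhibition.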
* = called active by the depositor; [ ] = remark or other dose. Only a selection was taken, and hits are over-represented in it overall. Unless noted, the call rests on the fitted dose curve; in most records, active means well fitted curve in the direction sought with a large enough effect; inconclusive means small, poorly fitted or top-dose-only effect, or another doubt; inactive means no such curve, though single readings can be large; an effect the other way counts as inactive or inconclusive. Unless noted, on the % scale 0 is the no-effect control and ±100 the full control effect.

How did CCOC(=O)[C@]12CCCC=C1N(Cc1ccco1)C(=O)[C@H](CC(=O)N1CCCCC1)C2 do in these assays?
TDP1 cell CPT: inconclusive; ALOX12 inh: -6.6%; DT40 TDP1 no CPT: inconclusive; HT1080 IDH1KD tx: 4.6%; HT1080NT lethal: 25.7%; IL1B secr inh: 22.3

Results for Cc1ccc(C(=O)NCC23CCC=C2N(C)C(=O)CC3)cn1 (configuration not stated) ?
ALOX12 inh: 10.3%

How did COc1cc(C(=O)NCC(c2cccs2)S(=O)(=O)c2cccs2)cc(OC)c1OC (configuration not stated) do in these assays?
TDP1 cell CPT: inconclusive; ALOX12 inh: 0.0%; DT40 TDP1 no CPT: inconclusive

Results for Oc1c(C(c2ccccc2Cl)N2CCCC2)ccc2cccnc12 (configuration not stated) ?
TDP1 cell CPT: 14.6µM*; ALOX12 inh: inconclusive; DT40 TDP1 no CPT: 16.4µM*; HT1080 IDH1KD tx: inconclusive; HT1080NT lethal: inconclusive; IL1B secr inh: 88.0

How did CCc1nc2c(c(-c3ccc(OC)cc3)n1)CCN(Cc1cc(C)on1)CC2 do in these assays?
ALOX12 inh: 2.1%[6.33 µM]

How did Cc1cc(N/N=C/c2ccc(Cl)cc2Cl)nc(NCc2ccccc2)n1 do in these assays?
TDP1 cell CPT: 10.3µM*; ALOX12 inh: -29.0%; DT40 TDP1 no CPT: 7.31µM*; HT1080 IDH1KD tx: inconclusive; HT1080NT lethal: -10.6%; IL1B secr inh: 0.0

Results for Cc1ccc(CN(C)C(=O)NCc2coc(-c3cccs3)n2)cc1 ?
ALOX12 inh: -11.5%

What do the screens show for `Cc1ccccc1C(=O)N1CCC(C(=O)Nc2cccc(S(=O)(=O)N3CCCCC3)c2)CC1`?
TDP1 cell CPT: inconclusive; ALOX12 inh: inconclusive; DT40 TDP1 no CPT: inconclusive; HT1080 IDH1KD tx: -2.3%; HT1080NT lethal: -2.2%; IL1B secr inh: -12.5

What do the screens show for `CCOc1ccc(OCC)c(NC(=O)c2nc3ccccc3nc2N2CCCC2)c1`?
ALOX12 inh: 4.3%

What do the screens show for `CC1CCN(C(C)C(=O)Nc2cc(S(=O)(=O)N3CCCCC3)ccc2Cl)CC1` (configuration not stated)?
TDP1 cell CPT: inconclusive; ALOX12 inh: -29.0%; DT40 TDP1 no CPT: inconclusive; HT1080 IDH1KD tx: 6.4%; HT1080NT lethal: 0.4%; IL1B secr inh: -17.1

How did CCO[C@H]1OC(C(=O)NCc2nc3ccccc3[nH]2)=C[C@@H](c2cn(C(C)=O)c3ccccc23)[C@@H]1CCCO do in these assays?
TDP1 cell CPT: inconclusive; ALOX12 inh: 9.9%; DT40 TDP1 no CPT: 18.4µM*; HT1080 IDH1KD tx: -8.9%; HT1080NT lethal: -9.4%; IL1B secr inh: -13.6

What do the screens show for `COc1ccc(C(CNC(=O)c2c(C)nn(Cc3ccc(C)cc3)c2Cl)N2CCOCC2)cc1` (configuration not stated)?
TDP1 cell CPT: inconclusive; ALOX12 inh: -8.9%; DT40 TDP1 no CPT: 23.1µM*; HT1080 IDH1KD tx: -5.2%; HT1080NT lethal: -4.2%; IL1B secr inh: -81.5*

How did CCCCCN(C(=O)CCC(=O)OCC(=O)c1c(C)cc(C)cc1C)c1c(N)n(CCCC)c(=O)[nH]c1=O do in these assays?
TDP1 cell CPT: inconclusive; ALOX12 inh: inconclusive; DT40 TDP1 no CPT: inconclusive; HT1080 IDH1KD tx: -8.7%; HT1080NT lethal: -14.3%; IL1B secr inh: -76.7*

Results for O=S1(=O)CC=C(CSC(=S)NC2CCS(=O)(=O)C2)C1 (configuration not stated) ?
TDP1 cell CPT: 10.3µM*; ALOX12 inh: 10.5%; DT40 TDP1 no CPT: inconclusive; HT1080 IDH1KD tx: -13.8%; HT1080NT lethal: 0.6%; IL1B secr inh: -97.4*

What do the screens show for `COCC(=O)c1[nH]c2ccccc2c1C`?
TDP1 cell CPT: 25.9µM*; ALOX12 inh: 0.0%; DT40 TDP1 no CPT: inconclusive; HT1080 IDH1KD tx: 0.7%; HT1080NT lethal: -5.9%; IL1B secr inh: 16.6

How did O=C(CNC1=NCCC1)c1ccc(Cl)cc1 do in these assays?
TDP1 cell CPT: 5.9%; ALOX12 inh: -5.2%; DT40 TDP1 no CPT: 7.5%; HT1080 IDH1KD tx: -7.5%; HT1080NT lethal: -5.1%; IL1B secr inh: 57.3

How did CC(Nc1oc(COc2ccccc2)nc1C#N)c1ccccc1 (configuration not stated) do in these assays?
ALOX12 inh: 1.5%
